From PubChem
Tb PYK inh: T. brucei pyruvate kinase inhibition; Q57TT1; TbPYK enzyme, Kinase-Glo Plus ATP luminescence, 45 min; Potency, µM (highest dose often 76.8 µM), for the others: top-dose activity, negative = inhibition, most hits filed as inhibitors; 410,000 compounds, 0.12% hits; AID 624173; also: nearly all actives have a fitted effect of over 50% in size
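Assay buffer: 50 mM TEA pH 7.2, 100 mM KCl, 10 mM MgCl2, 0.05% BSA, 0.01% Tween-20. Pyruvate kinase from T. brucei plus substrate met compound, then ADP (130 uM final). Luminescence was read post 45 min RT.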
LmPK inh: LmPK (Leishmania mexicana) enzyme inhibition | purified LmPK, Kinase-Glo ATP luminescence, 1 h | Q27686 | Potency, µM (doses to about 57.5 µM), inactives show top-dose activity change, negative = inhibition, usual class: inhibitors | 290,000 compounds, 0.37% hits
Target sequence (Q27686 whole entry, looked up): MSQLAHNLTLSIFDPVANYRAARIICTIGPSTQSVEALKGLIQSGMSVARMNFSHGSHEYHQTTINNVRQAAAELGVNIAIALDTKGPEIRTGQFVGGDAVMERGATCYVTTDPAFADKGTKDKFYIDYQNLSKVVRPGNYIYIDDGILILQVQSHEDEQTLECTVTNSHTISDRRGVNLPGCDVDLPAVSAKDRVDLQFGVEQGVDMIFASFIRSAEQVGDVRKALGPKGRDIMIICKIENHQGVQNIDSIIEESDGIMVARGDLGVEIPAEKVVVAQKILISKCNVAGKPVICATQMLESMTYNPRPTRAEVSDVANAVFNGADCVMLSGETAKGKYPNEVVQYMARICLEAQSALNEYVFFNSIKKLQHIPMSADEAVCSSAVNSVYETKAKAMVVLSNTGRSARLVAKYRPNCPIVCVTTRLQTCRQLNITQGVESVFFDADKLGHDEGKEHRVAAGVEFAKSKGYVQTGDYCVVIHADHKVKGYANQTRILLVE
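0.1 nM LmPK, 0.5 mM PEP, 0.1 mM ADP; 50 mM imidazole pH 7.2, 7 mM MgCl2, 50 mM KCl; 1 h RT. Kinase-Glo luminescence readout, normalized to no-enzyme (full inhibition) and uninhibited wells.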
Sm TGR inh: inhibitors of Schistosoma mansoni thioredoxin glutathione reductase; Q962Y6; purified TGR, DTNB reduction, TNB absorbance 405 nm; Potency, µM (doses to about 114 µM), for inactives: at the top dose activity change, negative = inhibition, hits mostly inhibitors; 360,000 compounds, 3% hits; also: nearly all actives have a fitted effect of over 60% in size
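TGR 20 nM + NADPH 100 uM (dispensed conc.), cpd preinc 15 min RT; start with NADPH (500 uM addition) then DTNB (15 mM addition). Kinetic TNB absorbance, 405 nm filter. Four-parameter Hill fit across titration.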
RE007 growth inh: less growth of the S. pombe RE007 Vpr strain | S. pombe RE007 Vpr strain, BacTiter-Glo ATP luminescence, 24 h | Potency, µM (series often up to 92.2 µM), without a hit: top-dose activity change, negative = less growth, usual class: inhibitors | 360,000 compounds, 0.21% hits; active = well fitted falling curve with a large enough effect; inconclusive = small, poorly fitted or top-dose-only effect; inactive = no such curve, though single readings can be large or run the other way; also: nearly all actives have a fitted effect of over 50% in size
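Fission yeast RE007 carrying one integrated HIV-1 vpr copy, seeded at OD 0.01 in PMG+AL medium with 23 nL pinned compound. Grown 24 h at 30 degrees; viability read by BacTiter-Glo luminescence after 5 min.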
* marks the source's active call; other numbers are inactive results; u = inconclusive; x = no result given; [ ] = dose if it differs, or a comment. Most compounds without a hit are left out; they make up all but 3% or so of the library. Unless noted, calls follow the shape of the dose curve; as a rule, active = well fitted curve in the direction sought with a large enough effect; inconclusive = small, poorly fitted or top-dose-only effect, or another doubt; inactive = no such curve, though single readings can be large; an effect the other way counts as inactive or inconclusive. % is scaled to controls: 0 for no effect and ±100 for the full control effect; potency is read from the fitted curve at half-maximal effect.

SMILES	Tb PYK inh	LmPK inh	Sm TGR inh	RE007 growth inh
COc1cccc(/C(O)=C2/C(=O)C(=O)N(Cc3ccco3)C2c2ccncc2)c1 (configuration not stated)	6%	8%	28µM*	-2%
COc1ccc(CN(C(=O)c2ccco2)C2CCS(=O)(=O)C2)cc1 (configuration not stated)	0%	2%	9%	2%
COc1ccc(/C=N/NC(=O)c2ccco2)cc1Cn1nc(C)cc1C	3%	-4%	50µM*	3%
CN1CCc2c(sc3c2C(=O)NC(c2ccccn2)N3)C1 (configuration not stated)	-11%	2%	40µM*	-1%
CN(C)c1ccc(C(c2nnnn2C(C)(C)C)N2CCc3ccccc3C2)cc1 (configuration not stated)	x	8%	11µM*	x
CCOC(=O)c1c(C)oc2c1c(C(c1ccccc1)N1CCOCC1)c(O)c1ccccc12 (configuration not stated)	2%	4%	10µM*	u
Cc1c(C)n(C)c2ccc(C(=O)NCCc3ccco3)cc12	6%	0%	35µM*	-18%
CCc1cc2c(cc3c(=O)n(CCCC(=O)NCc4cccc(Br)c4)ncn32)s1	1%	x	4%	x
Nc1cc(Cl)ccc1N1CCCCCC1	-1%	6%	6.3µM*	-7%
O=C(CCCn1c(=O)c2ccccc2n(CC(=O)NCc2ccco2)c1=O)NCc1ccco1	3%	-7%	25µM*	11%
CC(C)NC(=O)N1CCC2(CC1)CCN(S(C)(=O)=O)CC2	-4%	x	x	x
CC(C)(C)OC(=O)N1CCC(c2c(C(=O)N3CCN(c4ncccn4)CC3)cnn2-c2ccc(F)cc2)CC1	-1%	x	0%	x
O=C(c1ccc(Br)cc1)c1cc2ccc(O)cc2oc1=O	-11%	-1%	35µM*	1%
CC1CCC2(CC1)NC(=O)N(NC(=O)c1cccc(N(C)C)c1)C2=O (configuration not stated)	-1%	x	-6%	2%
Cn1cc(NC(=O)c2cc(NC(=O)c3cc(NC=O)cn3C)cn2C)cc1C(=O)NCCC(=N)N	1%	-2%	14µM*	x
Cc1cccc2sc(N(Cc3cccnc3)C(=O)CCS(=O)(=O)c3ccccc3)nc12	-15%	x	4.5µM*	x
COc1ccccc1S(=O)(=O)N(C)C[C@@H]1OCc2cn(nn2)CCCC(=O)N([C@H](C)CO)C[C@H]1C	4%	x	x	2%
Oc1ccc(COC2CCN(Cc3ccccc3)C2)c2cccnc12 (configuration not stated)	x	x	45µM*	x
Cc1ccc(CNS(=O)(=O)c2c(C(=O)N3CCCCC3)c(C)n(C)c2C)o1	3%	6%	35µM*	4%
COc1cccc(NC(=O)C2CCCN(S(=O)(=O)c3cn(C(C)C)cn3)C2)c1 (configuration not stated)	4%	x	3%	x
CCOc1ccccc1NC(=O)c1c(NC(=O)COc2ccccc2)sc2c1CCCCC2	0%	x	1%	x
CCOC(=O)CSC1=NC(=O)CS1	-6%	-2%	32µM*	-22%
COc1ccccc1C(=O)NC(=S)Nc1cccnc1Cl	4%	-13%	-1%	-24%
CCOc1ccccc1NC(=O)CSc1nnc(-c2ccccc2Cl)n1Cc1ccco1	-8%	8%	50µM*	29%
O=C(COc1ccccc1F)Nc1ccc2oc(-c3cccc(Cl)c3)nc2c1	2%	x	8%	x
SMILES	Tb PYK inh	LmPK inh	Sm TGR inh	RE007 growth inh
O=C(CCl)Nc1cc(-c2ccccc2)nn1-c1ccccc1	12%	1%	13µM*	-9%
Cc1ccc(N2C(=O)NC(=O)/C(=C/c3cnn(-c4ccc(C)cc4)c3)C2=O)cc1	-20%	1%	-24%	-1%
CN(CCC1CCCCO1)C(=O)CCc1nnc(CCc2ccccc2)o1 (configuration not stated)	-1%	1%	-25%	0%
Cc1c(NN=C(C#N)C#N)c(=O)n(-c2ccccc2)n1C	-5%	9%	22µM*	-1%
O=C(Cc1ccccc1)Nc1cccc(N2CCCC2)c1	-2%	-1%	32µM*	u
O=C(Nc1ccc(Cl)cc1C(=O)Nc1ccncc1)c1ccco1	-1%	5%	40µM*	-11%
CC1C(=O)C(=O)C=CN1C (configuration not stated)	-5%	x	x	x
COCCCn1c(SCC(=O)Nc2ccc3c(c2)OCCO3)nnc1-c1ccoc1C	-2%	3%	0%	2%
O=c1oc2ccccc2c(Cl)c1CN1CCCCC1	-2%	0%	4.5µM*	-5%
O=C1C2C3C=CC(C3=C(c3ccccc3)c3ccccc3)C2C(=O)N1CCO (configuration not stated)	-8%	9%	8%	20%
Cc1cc2nc3s/c(=C/c4ccc(-c5ccccc5C(=O)O)o4)c(=O)n3c2cc1C	-20%	-5%	3.5µM*	x
Cc1ccc(S(=O)(=O)c2nc(-c3ccco3)oc2SCc2ccc(F)cc2)cc1	-3%	x	u	x
CC(CCc1ccccc1)NC(=O)Cc1ccccc1 (configuration not stated)	-15%	0%	2%	-1%
CCn1nc(NC(=O)c2ccco2)c2cc3cc(C)ccc3nc21	0%	8%	-35%	-1%
CSc1nc(NCc2ccco2)c2sc3nc(C(C)C)c4c(c3c2n1)CC(C)(C)OC4	4%	3%	u	u
O=C(O)/C=C/S(=O)(=O)c1ccc2ccccc2c1	-2%	0%	0.89µM*	-9%
C=CCC(O)(CCN1CCCCC1)c1ccccc1 (configuration not stated)	2%	3%	25µM*	3%
O=C(c1ccc2c3c(cccc13)CC2)C1CCCN(C(=O)c2ccc(=O)[nH]c2)C1 (configuration not stated)	-12%	5%	40µM*	-4%
O=S(=O)(c1ccccc1)c1nc(-c2cccs2)oc1SCc1ccccc1Cl	-3%	x	-18%	x
O=c1ccc2[n+]([O-])c3ccc(O)cc3oc-2c1	-23%	u	2.2µM*	0%
CCCN1C(=O)C(=O)N(CC(=O)N2c3ccccc3NC(=O)CC2C)C1=O (configuration not stated)	-10%	x	x	-4%
CNc1ccc(Br)cc(C(=O)/C=C/c2cc(OC)ccc2OC)c1=O	-15%	-1%	3.2µM*	-13%
Cc1cccc(NC(c2ccc(O)cc2)c2ccc3ccc(C)nc3c2O)n1 (configuration not stated)	10%	7%	0.35µM*	-1%
C=CCNc1nnc(SC2CC(=O)N(c3ccc(OCCC)cc3)C2=O)s1 (configuration not stated)	-19%	10%	4µM*	11µM*
CC(=O)Nc1ccc(NC(=O)c2nc(S(=O)(=O)Cc3ccccc3)ncc2Cl)cc1	-12%	-9%	5µM*	-1%
CCNC(=S)NNC(=O)c1cc(-c2cccc(C)c2)nc2ccccc12	-3%	u	1%	u
O=C(/C=C/c1ccco1)c1ccc(O)cc1	x	10%	3.5µM*	x
